# The whole screen tested about 340,000 compounds, of which about 2,100 (0.62%) were called active.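 How the source made its calls: active means first-screen hits whose inhibition reached a set limit at any dose in the follow-up dose series; inconclusive means inhibition above the set first-screen limit but never retested; inactive means the rest.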 Not all results are given here. Entries with a potency or affinity are not part of this list.
# Target: Rac GTPase-activating protein 1 (Homo sapiens) (UniProt Q9H0H5)
# Test: MgcRacGAP GTPase-activating activity inhibitors, confirmation, biochemical, ADP Hunter fluorescence, primary and confirmatory (AID 624330);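 further: fluorescence reports GDP produced by GAP-driven GTP hydrolysis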
# Settings: MgcRacGAP-stimulated Rac1 GTP hydrolysis, at 30 µM, stronger effect = higher value, GST-tagged Rac1 F28L mutant substrate
# Sequence of Rac GTPase-activating protein 1 (Homo sapiens) (Q9H0H5 whole entry, looked up): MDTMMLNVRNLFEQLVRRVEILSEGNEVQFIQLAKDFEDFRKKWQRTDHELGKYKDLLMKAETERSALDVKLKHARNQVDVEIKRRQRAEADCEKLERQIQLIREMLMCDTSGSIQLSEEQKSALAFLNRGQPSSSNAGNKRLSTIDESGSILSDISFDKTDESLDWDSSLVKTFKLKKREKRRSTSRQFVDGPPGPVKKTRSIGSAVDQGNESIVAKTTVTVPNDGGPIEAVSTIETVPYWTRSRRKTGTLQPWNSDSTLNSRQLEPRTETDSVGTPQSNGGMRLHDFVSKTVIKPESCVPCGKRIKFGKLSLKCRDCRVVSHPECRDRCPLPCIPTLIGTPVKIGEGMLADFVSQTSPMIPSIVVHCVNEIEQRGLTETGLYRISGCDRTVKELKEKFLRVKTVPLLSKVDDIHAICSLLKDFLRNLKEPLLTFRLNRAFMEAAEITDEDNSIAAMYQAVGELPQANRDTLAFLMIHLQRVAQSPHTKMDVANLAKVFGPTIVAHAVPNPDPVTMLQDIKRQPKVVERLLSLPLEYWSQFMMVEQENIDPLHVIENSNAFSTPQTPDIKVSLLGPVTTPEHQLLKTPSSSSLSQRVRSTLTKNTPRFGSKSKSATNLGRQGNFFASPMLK
row,SMILES,inhibition
1,C[C@H](CO)N1C[C@H](C)[C@@H](CN(C)C(=O)Nc2ccc(C(F)(F)F)cc2)Oc2ccc(NC(=O)CCC(F)(F)F)cc2C1=O,5.69% (inactive)
2,COCC(C)OC(=O)C(C#N)c1nc2ccccc2nc1N1CCN(Cc2ccccc2)CC1 (stereo not drawn),6.54% (inactive)
3,Cc1cc(C)n(CCC(=O)N/N=C/c2ccccc2O)n1,3.84% (inactive)
4,O=C(CCn1cnc2ccccc21)N/N=C/c1ccccc1O,0.87% (inactive)
5,Cc1cc(C)n(CCC(=O)N/N=C/c2ccc(O)cc2O)n1,-27.4% (inactive)
6,O=C(Cn1cc(C(F)(F)F)ccc1=O)N/N=C/c1ccc(F)cc1,-1.82% (inactive)
7,COc1ccc(/C=N/NC(=O)CCn2nc(C)cc2C)cc1,-2.7% (inactive)
8,COc1ccc(/C=N/NC(=O)CCn2nc(C)cc2C)cc1O,26.5% (inactive)
9,O=C(Cn1cc(C(F)(F)F)ccc1=O)N/N=C/c1ccc(Cl)cc1,11.1% (inactive)
10,O=C(CCn1cnc(-c2ccccc2)c1-c1ccccc1)N/N=C/c1ccc(O)cc1,27.5% (inactive)
11,O=C(Nc1ccc(C(=O)N2CCCCC2)cc1)c1ccc([N+](=O)[O-])cc1,1.12% (inactive)
12,Cc1ccccc1-c1cc(C(=O)O)nn1CC1CC(c2cccc([N+](=O)[O-])c2)=NO1 (stereo not drawn),4.15% (inactive)
13,COc1ccc(CCNC(=O)c2cc(C3CC3)nc3c2cnn3C(C)C)cc1,1.51% (inactive)
14,O=C(Nn1cnnc1)c1ccc(OC(F)(F)C(F)C(F)(F)F)cc1 (stereo not drawn),7.79% (inactive)
15,CCCNC(=S)NNC(=O)c1cc(-c2cccnc2)nc2ccccc12,0.84% (inactive)
16,CS(=O)(=O)c1cccc(C(=O)Nc2cccc(S(=O)(=O)N3CCCC3)c2)c1,3.17% (inactive)
17,CC(=O)N1CCN(C(=O)c2ccc(NS(=O)(=O)c3ccc4c(c3)OCCO4)cc2)CC1,5.18% (inactive)
18,O=C(CSc1ccc2ccccc2n1)N/N=C/c1ccccc1O,4.3% (inactive)
19,COc1ccccc1/C=N/NC(=O)CSc1ccc2ccccc2n1,17.4% (inactive)
20,O=C(CNC(=O)c1ccc(Cl)cc1Cl)NCc1ccccn1,-0.06% (inactive)
21,CC1CCN(S(=O)(=O)c2ccc3[nH]c(=O)[nH]c3c2)CC1,6.82% (inactive)
22,CC1CCN(S(=O)(=O)c2ccc3ccccc3c2)CC1,1.45% (inactive)
23,Cc1ccc2c(c1)N(C(C)C(=O)NCc1ccc3c(c1)OCO3)C(=O)CO2 (stereo not drawn),11.4% (inactive)
24,Cc1ccc(C(=O)COC(=O)c2nc3nccc(C)n3n2)c(C)c1,5.3% (inactive)
25,NC(=O)c1cc2ccncc2c2ccccc12,8.91% (inactive)

row,SMILES,inhibition
1,CC1CC2(CCCCC2)Nc2ccc3ccccc3c21 (stereo not drawn),12.5% (inactive)
2,CC1NC(C)(C)Cc2c1ccc1ccccc21 (stereo not drawn),2.36% (inactive)
3,Cc1cccc(OCC(=O)NNC(=O)C2CCN(c3ncnc4sc(C)c(C)c34)CC2)c1,12.2% (inactive)
4,COc1ccc(Nc2nc(OC)nc(OC)n2)cc1,14.1% (inactive)
5,CNc1nc(Nc2ccc(C(C)=O)cc2)nc(OC(C(F)(F)F)C(F)(F)F)n1,8.39% (inactive)
6,CCCC(C)NC(=O)CN1C(=O)c2cccc3cccc1c23 (stereo not drawn),7.54% (inactive)
7,CN(CCc1ccccn1)Cc1ccc(Cl)cc1Cl,19.1% (inactive)
8,CCc1ccc(CN(C)CCc2ccccn2)cc1,13.2% (inactive)
9,COc1ccc(CN(C)Cc2ccccc2)c(OC)c1OC,4.85% (inactive)
10,CN(CCc1ccccn1)Cc1ccc(Cl)cc1,24% (inactive)
11,Cc1cccc(CN(C)CCc2ccccn2)c1,9.5% (inactive)
12,Cc1ccc(CN(C)CCc2ccccn2)cc1,13% (inactive)
13,CN(CCc1ccccn1)Cc1ccc(Cl)c(Cl)c1,27.1% (inactive)
14,COc1ccc(CCN(C)Cc2ccc(OC)c(OCc3ccccc3)c2)cc1OC,18.3% (inactive)
15,CC(C)=CCCC(C)=CCN1C(=O)CN(C)C1=O,4.98% (inactive)
16,CC(=O)c1cccc(NC(=O)C(C)OC(=O)CCC2CCCCC2)c1 (stereo not drawn),1.73% (inactive)
17,O=[N+]([O-])c1cccc(/C=N/n2cnnc2)c1O,4.49% (inactive)
18,Cc1onc(-c2ccccc2Cl)c1C(=O)NCCCN1CCOCC1,12% (inactive)
19,NS(=O)(=O)c1ccc(N/N=C/c2cn(-c3ccccc3)nc2-c2cccs2)cc1,2.12% (inactive)
20,CCN(CCCCCCN)c1ccc2c(=O)[nH][nH]c(=O)c2c1,3.58% (inactive)
21,Cc1ccc(-n2ncc3c(NNC(=O)c4ccco4)ncnc32)c(C)c1,7.64% (inactive)
22,CCc1ccc(C2=NN(CCC(=O)NCC3CCCO3)C(=O)CC2)cc1 (stereo not drawn),11.8% (inactive)
23,CCNC(=S)N(CCc1c(C)[nH]c2ccc(OC)cc12)Cc1cccnc1,12.7% (inactive)
24,O=C(NCc1ccccc1)c1ccc2c(=O)[nH]c3c(C(=O)NCC4CCCO4)sc(=S)n3c2c1 (stereo not drawn),16.2% (inactive)
25,O=C(NC1CCCCC1)c1sc(=S)n2c1[nH]c(=O)c1ccccc12,10.6% (inactive)

row,SMILES,inhibition
1,Cc1ccccc1Cn1nc(C)c(NC(=O)c2cc(CC(C)C)on2)c1C,9.15% (inactive)
2,COc1ccc(NC(=O)c2c(NC(=O)CNCc3ccco3)sc3c2CCC3)cc1,15.6% (inactive)
3,COC(=O)c1c(NC(=O)c2ccco2)sc2c1CCC2,15.8% (inactive)
4,CC(Sc1nncn1C)C(=O)Nc1nnc(C(C)C)s1 (stereo not drawn),-0.22% (inactive)
5,CC(=O)CSc1nnc(NC(=O)CCc2ccccc2)s1,2.89% (inactive)
6,CCNC(=S)NNC(=O)c1cc(Br)cs1,11.2% (inactive)
7,CCCCn1c(N)c(N(Cc2ccccc2OC)C(=O)C(C)Oc2ccc(F)cc2)c(=O)[nH]c1=O (stereo not drawn),6.07% (inactive)
8,C=CCSc1nnc(NC(=O)CSc2nc(CCC)cc(=O)[nH]2)s1,12.2% (inactive)
9,COc1cc(NC(=O)CN2C(=O)NC(C)(CCC(C)C)C2=O)cc(OC)c1 (stereo not drawn),-1.63% (inactive)
10,CCOC(=O)c1[nH]c2ccccc2c1NC(C)=O,2.46% (inactive)
11,COC(=O)c1[nH]c2ccc(C)cc2c1NC(=O)Oc1ccccc1,84.7% (inactive)
12,COC(=O)c1[nH]c2cc(OC)c(OC)cc2c1NC(=O)c1cccc(OC)c1,10.8% (inactive)
13,COC(=O)c1[nH]c2ccccc2c1NC(=O)c1c(F)cccc1F,-14.4% (inactive)
14,C=CCOC(=O)Nc1c(C(=O)OC)[nH]c2ccc(Cl)cc12,0.34% (inactive)
15,CCOC(=O)c1[nH]c2ccccc2c1NC(=O)CC,-0.8% (inactive)
16,CCOC(=O)Nc1c(C(=O)OC)[nH]c2cc(OC)ccc12,8.73% (inactive)
17,C=CCOC(=O)Nc1c(C(=O)OC)[nH]c2ccccc12,13.1% (inactive)
18,N#Cc1c(/N=C/c2cc(Br)cs2)sc2c1CCC2,14.5% (inactive)
19,NC(=O)C[C@@H]1NC(=O)[C@H](CCC(=O)O)NC(=O)c2cc([N+](=O)[O-])cc(I)c2OCC[C@@H](C(N)=O)NC1=O,6.13% (inactive)
20,CC1CCN(C(=O)CSc2nnc(-c3cccnc3)o2)CC1,7.43% (inactive)
21,Cc1cc(C)nc(NC(=NCCc2c[nH]c3ccccc23)NC(=O)Nc2cccc([N+](=O)[O-])c2)n1,8.14% (inactive)
22,Cc1ccc(-c2[nH]ncc2/C=C(\C#N)C(=O)NC2CCCCC2)cc1,6.42% (inactive)
23,Cc1cc(C)c(C(=O)N2CCCC(C(=O)c3cc(F)ccc3F)C2)o1 (stereo not drawn),5.58% (inactive)
24,CCOC(=O)c1[nH]c2ccc(OC)cc2c1NC(=O)c1cccc(OC)c1,5.01% (inactive)
25,CCOC(=O)c1[nH]c2ccc(F)cc2c1NC(=O)c1ccccc1C(=O)O,66% (inactive)

row,SMILES,inhibition
1,CCc1ccc(CN(C)C(=O)c2cc(COc3ccc(OC)cc3Cl)on2)nc1,10.7% (inactive)
2,Oc1ccc(-c2nccc(-c3cccs3)n2)cc1,9.71% (inactive)
3,c1ccc2nc(-c3nccs3)ccc2c1,1.49% (inactive)
4,COc1cc(CCCN2CCNC[C@@H]2C(C)O)cc(OC)c1OC (stereo partly drawn),3.02% (inactive)
5,COc1ccc(N2CCN(C(=O)CCCn3c(=O)[nH]c4cc(Cl)ccc4c3=O)CC2)cc1,12.7% (inactive)
6,Cc1nnc(SCc2ccc(Cl)c(Cl)c2)s1,5.65% (inactive)
7,CCc1noc(C)c1C(=O)NNC(=O)c1ccc(Br)cc1,5.66% (inactive)
8,CCOC(=O)/C(C#N)=C/c1ccc(OC)c(OC)c1,5.15% (inactive)
9,N#C/C(=C\c1cccc(O)c1)C(=O)Nc1ccc2c(c1)OCCO2,7.83% (inactive)
10,CCOC(=O)/C(C#N)=C\c1ccc(OC)c(OC)c1,8.76% (inactive)
11,N#C/C(=C\c1ccc2c(c1)OCCO2)C(=O)Nc1ccc(C(=O)O)cc1,8.32% (inactive)
12,COc1cc(/C=C(\C#N)C(=O)Nc2ccccn2)ccc1O,14.9% (inactive)
13,COCCNC(=O)/C(C#N)=C/c1ccc2c(c1)OCO2,0.46% (inactive)
14,Cc1cc(C)c(OCCOCCN(C)C)c(Br)c1,12.7% (inactive)
15,CC(C)(C)[C@@H]1C=C(C(N)=O)O[C@H](OCCCCO)C1,4.43% (inactive)
16,CN(C(=O)CN1C(=O)NC(C)(c2cccc(Br)c2)C1=O)C1CCCCC1 (stereo not drawn),6.93% (inactive)
17,COc1ccc2nc(SCCOC(=O)Nc3ccc(Cl)cc3)nc(C)c2c1,9.72% (inactive)
18,CC1=C(C(=O)NC2CC(C)(C)Cc3c2cnn3-c2cccc(F)c2)OCCO1 (stereo not drawn),-2.86% (inactive)
19,CCC(C(=O)Nc1cc(C)nn1-c1nc(C)cc(C)n1)c1ccccc1 (stereo not drawn),13.7% (inactive)
20,O=C1NN(c2ccccc2)C(=O)/C1=C\c1ccccc1,21.7% (inactive)
21,O=C1NN(c2cccc(Br)c2)C(=O)/C1=C\c1ccc(O)cc1,14.5% (inactive)
22,O=C1NN(c2ccccc2)C(=O)C1=Cc1ccccc1,13.7% (inactive)
23,COc1cccc(/C=C2/C(=O)NN(c3ccc(Br)cc3)C2=O)c1O,13.4% (inactive)

# — PubChem BioAssay AID624330 (Southern Research Specialized Biocontainment Screening …, 2012)
